# Compound activity (PubChem BioAssay)
# Shiga inhibitor – blocks Shiga toxin action in Vero cells | hit rate 9.2% among 290,000 | AID 2315 | Vero cells, Shiga toxin protein synthesis inhibition reporter | inhibition, % at 38.7 µM; in the data active means inhibition mostly above about 28%, no sharp cut-off; inactive means mostly below about 43%; further: 0% is about no effect
# CHX counter – counter-screen hit for Shiga toxin inhibitors, cycloheximide. max response, %. hit rate 12% among 300,000. cell reporter, cycloheximide protein synthesis inhibition counterscreen; in the data active means max response mostly above about 13%, no sharp cut-off; inactive means mostly below about 14%; further: read at 38.3 µM for the half of the compounds with a filed dose; 0% is about no effect
# HCMV inh – human cytomegalovirus inhibition; HFF cells, HCMV-luciferase reporter, 72 h; stronger effect = lower value; activity change, negative = inhibition, % at 57.5 µM; hit rate 4.5% among 410,000; in the data active means activity change below about -60%; inconclusive means no clear call, values can overlap the other calls; inactive means above about -39%; further: on the % scale 0 is the no-effect control and ±100 the full control effect
#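 After 16 h attachment at 37C, HFF cells received test compound and HCMV-luciferase (1 PFU/cell); reporter luminescence read 72 h later, data normalized against buffer-only and known inhibitor Salinomycin.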
# HCV inhibitor – HCV inhibition | Huh7.5.1 HCVcc-Cre infection, luciferase reporter, 44 h | Potency, µM (titrated, usually from 41.8 µM), for inactives: top-dose activity change, negative = inhibition, actives largely listed as inhibitors | hit rate 3.4% among 340,000 | AID 651820; further: potency means the concentration at half of the fitted maximal effect; on the % scale 0 is the no-effect control and ±100 the full control effect
#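 Luciferase read-out (15 sec integration) after a 15 min room-temperature substrate step quantifies HCVcc-Cre infection. Cells, 1,000 per well, had compound added 4 h post-plating, then virus at ~0.5 moi, and were cultured 44 h.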
# Pf growth 96h – inhibits malaria parasite growth, 96 h | hit rate 6.9% among 320,000 | Potency, µM (highest dose often 28.7 µM), for the others: at the top dose activity change, negative = inhibition, hits mostly inhibitors | P. falciparum luciferase reporter growth, 96 h | AID 504834; further: potency means the concentration at half of the fitted maximal effect; on the % scale 0 is the no-effect control and ±100 the full control effect
#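 Two-generation exposure (96 h) targets delayed-death phenotype. Reporter parasites carrying integrated firefly luciferase, in red cells at 2% hematocrit and 0.05% parasitemia final, kept at 37 C, 5% CO2; luminescence loss indicates inhibition.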
# Pf growth 48h – P. falciparum growth inhibition at 48 hours (one generation); P. falciparum luciferase growth in erythrocytes, 48 h; Potency, µM (titrated, usually from 28.7 µM), for inactives: at the top dose activity change, negative = inhibition, hits mostly inhibitors; hit rate 5.9% among 310,000; further: potency means the concentration at half of the fitted maximal effect; on the % scale 0 is the no-effect control and ±100 the full control effect
#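 In quantitative HTS format, infected erythrocytes bearing luciferase-reporter parasites were treated for a single generation at 37 C. Luminescence after adding detection reagent served as the growth measure.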
# Numbers without * were called inactive; i = inactive; ? = inconclusive; nt = not tested or not shown; ! = not confirmed by another sample. A selection: hits, their analogues and other compounds. The true share with any hit is near 21%. Unless noted, the call rests on the fitted dose curve; in most records, active means well fitted inhibition curve with a large enough effect; inconclusive means small, poorly fitted or top-dose-only effect, or another doubt; inactive means no such curve, though single readings can be large or run the other way.
SMILES,Shiga inhibitor,CHX counter,HCMV inh,HCV inhibitor,Pf growth 96h,Pf growth 48h
CN(CC(=O)Nc1cccc(F)c1)C(=O)c1ccc(NC2CC2)c([N+](=O)[O-])c1,nt,nt,-20.3,-2.7%,?,?
C/C(=N\NC(=O)c1ccc(N2CCCC2=O)cc1)c1ccccc1,17.0,-0.9,23.7,15.0%,60.3%,15.0%
COc1ccc(OC)c(NC(=S)N2CCN(c3ccccn3)CC2)c1,-15.2,-0.4,-27.8,23.1%,42.2%,37.7%
CN(C)C(=O)c1cc(C(=O)c2ccccc2Cl)c[nH]1,28.5,28.9*,-16.8,-1.5%,?,21.2%
O=C(Cc1ccc(-n2c(=O)c3sccc3n(CC(=O)Nc3ccccc3)c2=O)cc1)NCc1ccco1,-6.1,10.0,-37.2,-0.2%,82.1%,-1.3%
CC(OC(=O)c1nc(Cl)ccc1Cl)C(=O)NCc1ccccc1 (configuration not stated),nt,nt,19.5,nt,nt,nt
COc1ccc(/C=C(/NC(=O)c2ccc(OC)c(OC)c2)C(=O)NCCc2c[nH]c3ccccc23)cc1,-9.9,4.5,16.3,-25.7%,?,?
CCc1ccc(C(=O)c2c(N)c(-c3nc(-c4ccc5c(c4)OCO5)cs3)c3ccccn23)cc1,38.7,18.4,10.9,nt,nt,nt
CCOC(=O)c1c(C)c(C(=O)Nc2ccccc2)c(C)n1CC,31.5*,24.3*,-29.1,-27.0%,4.65µM*,?
Cc1cc(N2CCN(C(=O)c3ccco3)CC2)n2nc(C)c(-c3ccccc3)c2n1,3.1,11.3,-21.9,3.55µM*!,-28.7%,11.7µM*
O=C(CCSCc1cccc(Cl)c1)N1CCN(c2ccc(Cl)cc2)CC1,nt,nt,-63.3*,nt,nt,nt
Cn1c(CN2CCCC2)nc2cc(NC(=O)c3ccc(Cl)cc3)ccc21,42.4*,35.4*,-73.0*,?,-24.1%,?
O=C(CCNC(=O)c1ccco1)Nc1nc(-c2ccccc2)cs1,nt,nt,164.1,?,nt,nt
CCOC(=O)c1c(C)[nH]c(N=Nc2ccc(OC)cc2)c1C,85.5*,35.2*,0.0,-22.0%,150.7%,152.8%
C/C(=N/NS(=O)(=O)c1ccc(C)cc1C)c1ccc2c(c1)OCO2,13.5,6.1,25.1,9.2%,7.6%,?
O=C(NC(=S)Nc1cccnc1Cl)c1ccco1,55.0*,21.2*,26.0,3.6%,26.3%,144.2%
C=C(C)Cc1c(C)c(C#N)c2nc3ccccc3n2c1NCCCN(C)C,11.0,-1.6,?,2.8%,9.28µM*,?
CC(NCC(O)c1ccc([N+](=O)[O-])cc1)C12CC3CC(CC(C3)C1)C2 (configuration not stated),-5.0,-3.6,?,-26.8%,?,?
CCCc1nn2c(=O)cc(CSCC(=O)Nc3ccc(C)cc3)nc2s1,6.8,-1.8,-19.5,-4.2%,?,-4.9%
CCn1c(SCC(=O)Nc2nc(-c3ccc(C)cc3)cs2)nnc1-c1ccccc1O,-3.0,0.5,-70.1*,6.31µM*,-16.7%,?
O=C(c1ccccc1)N1CCN(c2ccc(Cl)cc2)CC1,19.4,12.4,?,6.8%,14.7µM*,?
CCN(CC)c1ccc(/C=C(/C#N)C(=O)NC(C)C)o1,60.3*,25.8*,26.9,0.2%,?,-9.5%
O=C(Nc1cc(Br)ccc1O)C1CC(c2c(F)cccc2Cl)=NO1 (configuration not stated),-1.1,1.1,-32.3,-8.3%,?,17.0%
CCc1ccc(-c2nc(CS(=O)CC(=O)NC3CC3)c(C)o2)cc1 (configuration not stated),12.1,10.3,22.6,3.1%,23.9%,25.4%
C=C1/C(=C\C=C2/CCC[C@]3(C)[C@@H]([C@H](C)CCCC(C)(C)O)CC[C@@H]23)C[C@@H](O)C[C@@H]1O,33.1,17.3,nt,nt,14.7%,6.4%
SMILES,Shiga inhibitor,CHX counter,HCMV inh,HCV inhibitor,Pf growth 96h,Pf growth 48h
Cc1ccc(NC(=O)CSc2nnc(-c3cc(C)on3)o2)cc1,23.9,-5.4,-14.4,23.3%,15.6%,33.5%
CCS(=O)(=O)NCCc1csc(-c2ccc(OC)c(OC)c2)n1,-9.0,0.8,?,-14.3%,11.8%,0.3%
COc1ccc(OC)c(/C(C)=N/Nc2ccc(C(=O)O)cc2)c1,54.6*,37.6*,-96.2*,24.0%,76.9%,139.1%
CCOc1ccc(C2=CC(c3cc(Br)ccc3F)n3ncnc3N2)cc1Cl (configuration not stated),nt,nt,-1.8,nt,nt,nt
Nc1nc(-c2ccccc2)cn1N,27.8,22.7,11.2,15.9%,?,4.9%
Cc1ccc(C)c(Cn2c(=O)c3c(nc4n3CCN4Cc3ccco3)n(C)c2=O)c1,73.9,-1.7,-21.6,-13.6%,?,8.28µM*
CCOc1ccccc1NC(=S)NC(=O)c1ccco1,4.4,13.8,-21.3,?,0.4%,0.9%
COc1ccc(-n2nc(C(=O)NCC(=O)N3CCCC(C)C3)c3ccccc3c2=O)cc1Cl (configuration not stated),35.5*,16.7*,-7.4,?,24.2%,?
COc1ccc(NC(=O)CSc2nc3ccccc3c(=O)n2CCC(=O)NC2CCCCC2)c(OC)c1,nt,nt,-15.2,nt,nt,nt
O=C(N/N=C/c1ccccc1)c1cc[n+]([O-])cc1,11.2,-4.8,7.7,5.6%,4.0%,9.3%
Cn1c(CN2CCCC2)nc2cc(NC(=O)c3cccs3)ccc21,64.5*,34.9*,35.6,-15.2%,26.1%,69.8%
CCc1c(C#N)sc(C(N)=O)c1CC,-7.6,-2.5,-73.9*,12.7%,15.0%,-6.8%
Cc1ccc(NC(=O)C(Cc2ccccc2)NS(=O)(=O)c2ccc3c(c2)CCC(=O)N3)cc1 (configuration not stated),nt,nt,-8.2,nt,nt,nt
C#CCOCCOCCOCCNc1nc(N2CCN(C(=O)[C@H](CCCN=C(N)N)n3cc(C(N)[C@@H](C)CC)nn3)CC2)nc(N2CCN(C(=O)[C@H](CCC(=O)O)n3cc([C@@H](N)[C@H](C)CC)nn3)CC2)n1 (some centres not stated),nt,nt,-1.8,16.9%,nt,nt
N#Cc1c(/N=C/c2ccco2)oc(-c2ccccc2)c1-c1ccccc1,-9.4,-2.1,14.2,?,26.9%,16.5µM*
CSC(=NC#N)N1CCN(c2cccc(Cl)c2)CC1,36.9,0.7,-67.1*,8.9%,-15.3%,?
O=C(O)CCCC(=O)Nc1cccc2cccnc12,-4.7,0.8,53.3,-6.6%,0.0%,33.0%
COC(=O)c1ccc(CSc2nnc(CNC(=O)c3ccc(OC)cc3)o2)o1,-19.9,-1.8,46.0,1.2%,?,5.5%
O=C(COC(=O)c1ccco1)c1ccc(F)cc1,110.3*,54.6*,?,10.5%,?,12.6%
c1ccc2ncc(-n3cnnn3)cc2c1,-8.5,-0.7,59.5,19.1%,20.5%,52.0%
CC(C)c1ccc2nc(N)sc2c1,64.1*,25.5*,125.3,9.7%,i,286.5%
O=[N+]([O-])c1cccnc1NCCc1ccccc1,67.3*,36.8*,65.7,6.3%,191.7%,223.9%
COc1ccc(/C=N/NC(=O)c2[nH]ncc2Br)c(OC)c1,68.0*,38.5*,-36.7,-2.0%,28.4%,21.2%
CC(=O)c1ccc(OCc2cc(C(=O)NC(C)c3cnn(C)c3)no2)cc1 (configuration not stated),93.9*,37.1*,9.5,-2.8%,-26.7%,-27.7%
CN(C(=S)NCCN1CCOCC1)C(c1ccccc1)c1ccccc1,-9.0,-2.2,-25.5,-17.0%,-1.1%,-11.0%
